{"source": "PubChem BioAssay", "note": "Values without a mark were called inactive. Active and inactive are the calls of the source. Further: test concentration not given here."}
{"experiment": "yeast growth modulation, basal conditions, primary screen, YJM789 clinical isolate, OD600, 24 h (AID 1089);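 further: growth of clinical yeast isolate S. cerevisiae YJM 789 seeded 1000 cells per well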", "settings": "S. cerevisiae YJM789 growth, higher = more signal, called active from +8 up or from −8 down"}
{"compound": "COc1ccc([Si](C)(C)[C@@H]2[C@@H](CC(=O)N3Cc4ccccc4C[C@H]3CO)O[C@]3(C(=O)N(Cc4cccc(N5CCC5=O)c4)c4ccccc43)[C@H]2C)cc1", "z-score": 0.0342}
{"compound": "O=C1C[C@@](C(=O)NCc2ccccc2)(c2ccc([N+](=O)[O-])cc2)[C@@H](c2ccc(CO)cc2)N1CC12CC3CC(CC(C3)C1)C2", "z-score": 0.893}
{"compound": "CC=CC(O)C1C=CC2C(=O)N(C)C(=O)C2N1N(c1ccccc1)c1ccccc1", "note": "(stereo not drawn)", "z-score": 0.586}
{"compound": "C=C(CCCC)C(=O)CC[C@H](OC(=O)c1cccnc1)c1ccc(OCCO)cc1", "z-score": 0.0275}
{"compound": "CCOC(=O)C1=CCC(c2ccc(F)cc2)N(S(=O)(=O)c2ccc(C)cc2)C1", "note": "(stereo not drawn)", "z-score": 0.265}
{"compound": "O=C1OCCC=C[C@H]2OC34C=CCN(Cn5nnc6ccccc65)C(=O)[C@H]3N(CCO)C(=O)[C@@H]4C12", "note": "(stereo partly drawn)", "z-score": -0.352}
{"compound": "CC(c1ccccc1)C(O)C1C=CC2C(=O)N(c3ccccc3)C(=O)C2N1Nc1ccccc1", "note": "(stereo not drawn)", "z-score": 0.205}
{"compound": "NCCCCCNC(=O)[C@H]1C[C@H]2C(=O)N3CCC[C@H]3C(=O)N2[C@H]1c1ccc(O)cc1", "z-score": -0.948}
{"experiment": "fission yeast growth modulation, primary screen, strain 972, OD600, 24 h, no modulator (AID 1090);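 further: basal condition with compound alone and no growth modifier present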", "settings": "S. pombe 972 growth, higher = more signal, called active from +8 up or from −8 down"}
{"compound": "COC(=O)c1c(CC[C@@H](CO)NC(=O)NCCc2c[nH]c3ccccc23)oc(C(=O)Cc2ccccc2)c1C(=O)OC", "z-score": 0.215}
{"compound": "CC(C)[Si](C#CCCCC#N)(Oc1ccccc1Br)C(C)C", "z-score": -1.09}
{"compound": "COc1cc(CO)cc(I)c1O[C@H]1C=C(C(=O)NCCO)C[C@@H](N(C(=O)c2cc3ccccc3oc2=O)C2CCCCCC2)[C@@H]1O", "z-score": -1.59}
{"compound": "C=CCC(OC(C)=O)[C@@H]1[C@@H](N(Cc2ccc(-c3cccc(C(F)(F)F)c3)o2)C(=O)c2cccc3ccccc23)c2cc(OCCCO)ccc2N1C(=O)Cc1ccc2ccccc2c1", "note": "(stereo partly drawn)", "z-score": -0.463}
{"compound": "CC(c1ccccc1)C(O)C1C=CC2C(=O)N(C)C(=O)C2N1NC(=O)OC(C)(C)C", "note": "(stereo not drawn)", "z-score": 0.0391}
{"compound": "COc1ccc(CCNC(=O)[C@@]2(C)c3ccccc3C(=O)N(c3ccc(C)cn3)[C@H]2c2ccc(CO)cc2)cc1", "z-score": -0.739}
{"compound": "C#CCNCc1ccccc1", "z-score": -0.749}
{"compound": "CC[C@@H]1C=C(C(=O)O)[C@H](c2ccc(C)cc2)N1S(=O)(=O)c1ccc(C)cc1", "z-score": 0.992}
{"compound": "COCCCNC(=O)[C@@H]1c2ccccc2C(=O)N(Cc2ccccc2OC)[C@H]1c1ccc(CO)cc1", "z-score": -0.757}
{"compound": "C=CCOC(=O)[C@H]1[C@@H]2C(=O)O[C@@H](c3ccccc3)[C@@H](c3ccccc3)N2[C@@H](c2ccc(OCCOC(=O)[C@@H]3C[C@@H]4C(=O)N5CCC[C@H]5C(=O)N4[C@@H]3c3cccc(OCCO)c3)cc2)[C@]12C(=O)Nc1ccc(I)cc12", "z-score": 1.04}
{"compound": "CC(=O)NCCCC[C@@H]1NC(=O)[C@H]2C[C@@H](C(=O)O)[C@@H](c3ccc(O)cc3)N2C1=O", "z-score": -2.62}
{"compound": "CCCC=C(CCC)[C@@H](NS(=O)(=O)c1ccc(Cl)cc1)c1ccc(C(=O)OC)cc1", "z-score": 0.745}
{"compound": "[N-]=[N+]=NCc1ccccc1[C@@H]1OC(c2ccc(OCCCO)cc2)=N[C@]1(CCS(=O)(=O)c1ccccc1)C(=O)N1CCCCC1", "z-score": 0.454}
{"compound": "C=CCC(OC(C)=O)[C@@H]1[C@@H](N(Cc2ccc(-c3ccccc3)cc2)C(=O)Cc2ccc(F)cc2)c2cc(OCCCO)ccc2N1C(=O)c1ccc2ccccc2c1", "note": "(stereo partly drawn)", "z-score": 0.135}
{"compound": "CCCCCCCCCCC(O)C1C=CC2C(=O)NC(=O)C2N1Nc1ccc(Cl)cc1Cl", "note": "(stereo not drawn)", "z-score": -0.451}
{"compound": "COc1ccc([Si](C)(C)[C@@H]2[C@@H](CCn3cc(CCO)nn3)O[C@]3(C(=O)N(Cc4cccc(N5C(=O)c6cccc7cccc5c67)c4)c4ccccc43)[C@H]2C)cc1", "z-score": 1.56}
{"compound": "COCCCNC(=O)[C@@]1(CCS(=O)(=O)c2ccccc2)N=C(c2ccc(OCCCO)cc2)O[C@H]1c1ccccc1N=[N+]=[N-]", "z-score": 0.431}
{"compound": "O[C@@H](Cc1ccccc1)[C@@H](/C=C/C1CC1)NCc1cccc(Cl)c1", "z-score": "-19 (active)"}
{"compound": "CCC(CC)C(O)C1C=CC2C(=O)N(c3ccccc3)C(=O)C2N1Nc1ccccc1", "note": "(stereo not drawn)", "z-score": -0.914}
{"compound": "COC(=O)[C@@]1(Cc2ccccc2)[C@H]2c3cc(C(=O)N4CCCC4)n(Cc4ccc(O)c(OC)c4)c3C[C@H]2CN1C(=O)c1ccccc1", "z-score": 0.943}
